The values that follow come from PubChem BioAssay.

Active and inactive are the calls of the source.

Assay [1] in a line: small molecules captured by biotinylated probe aFSTL3 – biochemical, small-molecule microarray, fluorescence 635/667, stem cell growth factor project, primary screen (AID 1064).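 Further: measures binding of the biotinylated anti-FSTL3 antibody to printed compounds.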 To be noted: higher = more signal.
Assay [2] can be described thus: binders from COS7 lysate, DM2A8 probe, primary screen, torsin A project, cell lysate, small-molecule microarray, fluorescence 635/667 (AID 1065). To be noted: higher = more signal, COS7 lysate expressing mutant human TOR1A.
A short description of assay [3]: small molecules captured by biotinylated probe aFGF2 – biochemical, small-molecule microarray, fluorescence 635/667, stem cell growth factor project, primary screen (AID 1067).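 Further: measures binding of biotinylated aFGF2 protein to printed compounds on slides; z-score merges feature fluorescence and signal-to-noise across triplicate slides.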 The following applies: higher = more signal.
Assay [4] can be described thus: small molecules captured by biotinylated probe aFGF10 – biochemical, small-molecule microarray, fluorescence 635/667, stem cell growth factor project, primary screen (AID 1071).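 Further: score merges 667 nm spot intensity and signal to noise from triplicate slides.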 The following applies: higher = more signal.
Assay [5] deals with Neurogenic locus notch homolog protein 2 (Homo sapiens) (UniProt Q04721). Put plainly: small molecules binding Notch2 protein – biochemical, small-molecule microarray, 635 nm fluorescence, stem cell growth factors, primary screen (AID 1073). The following applies: higher = more signal.
Neurogenic locus notch homolog protein 2 (Homo sapiens), sequence (Q04721 whole entry, looked up, canonical isoform): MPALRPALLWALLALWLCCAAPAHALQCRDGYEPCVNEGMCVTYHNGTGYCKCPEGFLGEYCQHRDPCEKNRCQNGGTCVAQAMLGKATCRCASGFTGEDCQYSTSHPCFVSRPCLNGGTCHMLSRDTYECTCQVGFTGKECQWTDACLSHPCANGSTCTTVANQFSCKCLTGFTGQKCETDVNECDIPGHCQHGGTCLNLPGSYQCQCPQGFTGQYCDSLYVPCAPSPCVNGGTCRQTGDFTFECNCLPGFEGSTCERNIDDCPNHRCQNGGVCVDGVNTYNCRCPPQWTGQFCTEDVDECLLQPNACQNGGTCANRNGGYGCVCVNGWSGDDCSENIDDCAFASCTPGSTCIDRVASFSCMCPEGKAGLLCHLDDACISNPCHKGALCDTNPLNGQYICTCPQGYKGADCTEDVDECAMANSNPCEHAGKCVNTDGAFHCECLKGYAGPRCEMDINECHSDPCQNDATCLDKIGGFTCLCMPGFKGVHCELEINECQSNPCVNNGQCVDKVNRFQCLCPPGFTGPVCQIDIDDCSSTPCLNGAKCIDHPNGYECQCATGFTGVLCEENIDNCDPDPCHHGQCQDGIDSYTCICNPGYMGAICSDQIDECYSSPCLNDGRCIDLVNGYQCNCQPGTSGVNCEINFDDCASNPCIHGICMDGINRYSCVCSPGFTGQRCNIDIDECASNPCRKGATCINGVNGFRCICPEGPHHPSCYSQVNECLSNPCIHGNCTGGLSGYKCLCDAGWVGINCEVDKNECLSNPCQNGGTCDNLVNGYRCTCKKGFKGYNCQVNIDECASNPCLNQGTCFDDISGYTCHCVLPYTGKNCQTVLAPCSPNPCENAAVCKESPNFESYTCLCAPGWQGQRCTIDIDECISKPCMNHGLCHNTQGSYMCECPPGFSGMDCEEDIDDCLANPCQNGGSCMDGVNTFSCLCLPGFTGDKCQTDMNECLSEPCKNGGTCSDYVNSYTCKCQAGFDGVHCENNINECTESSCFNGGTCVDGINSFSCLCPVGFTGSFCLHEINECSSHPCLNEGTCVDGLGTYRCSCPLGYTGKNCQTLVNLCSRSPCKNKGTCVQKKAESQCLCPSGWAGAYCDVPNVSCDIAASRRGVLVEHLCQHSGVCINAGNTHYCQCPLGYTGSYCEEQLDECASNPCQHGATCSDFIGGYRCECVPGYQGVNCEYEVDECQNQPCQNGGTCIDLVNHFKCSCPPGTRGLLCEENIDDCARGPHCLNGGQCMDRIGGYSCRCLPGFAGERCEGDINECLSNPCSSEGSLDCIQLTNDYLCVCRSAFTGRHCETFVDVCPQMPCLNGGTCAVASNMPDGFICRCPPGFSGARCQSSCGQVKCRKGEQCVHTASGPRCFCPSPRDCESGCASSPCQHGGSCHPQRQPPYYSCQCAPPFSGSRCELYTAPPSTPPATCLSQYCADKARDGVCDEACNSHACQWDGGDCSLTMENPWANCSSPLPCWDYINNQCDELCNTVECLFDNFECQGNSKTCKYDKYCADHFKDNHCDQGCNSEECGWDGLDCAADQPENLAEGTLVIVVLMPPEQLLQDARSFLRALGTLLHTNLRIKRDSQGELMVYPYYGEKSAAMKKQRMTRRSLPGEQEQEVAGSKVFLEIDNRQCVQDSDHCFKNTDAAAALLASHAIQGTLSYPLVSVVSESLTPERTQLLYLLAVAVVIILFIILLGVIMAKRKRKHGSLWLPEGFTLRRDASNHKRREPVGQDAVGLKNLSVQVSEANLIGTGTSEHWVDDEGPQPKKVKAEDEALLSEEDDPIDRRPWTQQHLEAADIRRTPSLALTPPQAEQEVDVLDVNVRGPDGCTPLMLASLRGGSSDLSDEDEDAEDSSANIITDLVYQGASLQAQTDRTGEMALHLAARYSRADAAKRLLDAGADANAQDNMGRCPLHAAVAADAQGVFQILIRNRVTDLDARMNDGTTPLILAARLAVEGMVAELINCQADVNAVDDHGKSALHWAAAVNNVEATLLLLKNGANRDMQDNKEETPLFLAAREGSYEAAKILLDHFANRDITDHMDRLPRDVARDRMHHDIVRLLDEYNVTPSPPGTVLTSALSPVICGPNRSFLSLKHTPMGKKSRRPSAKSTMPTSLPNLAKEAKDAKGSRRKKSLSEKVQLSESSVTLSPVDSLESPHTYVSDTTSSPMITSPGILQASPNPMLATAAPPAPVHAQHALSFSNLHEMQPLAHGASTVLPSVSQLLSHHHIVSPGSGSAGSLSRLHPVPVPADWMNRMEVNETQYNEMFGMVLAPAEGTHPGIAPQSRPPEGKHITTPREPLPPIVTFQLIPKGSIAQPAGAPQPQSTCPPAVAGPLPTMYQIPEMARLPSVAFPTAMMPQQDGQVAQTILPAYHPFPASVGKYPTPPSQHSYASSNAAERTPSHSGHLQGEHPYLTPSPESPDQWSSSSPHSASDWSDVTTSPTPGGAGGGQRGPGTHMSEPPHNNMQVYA
For assay [6], the target named is Pro-neuregulin-1, membrane-bound isoform (Homo sapiens) (UniProt Q02297). Briefly: small molecules binding neuregulin-1 protein – biochemical, small-molecule microarray, fluorescence 635/667, psychiatric disease protein project, primary screen (AID 1075).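 Further: score combines 667 nm spot fluorescence with signal to noise.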 To be noted: NRG1 binding, 635 nm fluorescence, higher = more signal.
Pro-neuregulin-1, membrane-bound isoform (Homo sapiens), sequence (Q02297 whole entry, looked up, the tested form may be a part, canonical isoform): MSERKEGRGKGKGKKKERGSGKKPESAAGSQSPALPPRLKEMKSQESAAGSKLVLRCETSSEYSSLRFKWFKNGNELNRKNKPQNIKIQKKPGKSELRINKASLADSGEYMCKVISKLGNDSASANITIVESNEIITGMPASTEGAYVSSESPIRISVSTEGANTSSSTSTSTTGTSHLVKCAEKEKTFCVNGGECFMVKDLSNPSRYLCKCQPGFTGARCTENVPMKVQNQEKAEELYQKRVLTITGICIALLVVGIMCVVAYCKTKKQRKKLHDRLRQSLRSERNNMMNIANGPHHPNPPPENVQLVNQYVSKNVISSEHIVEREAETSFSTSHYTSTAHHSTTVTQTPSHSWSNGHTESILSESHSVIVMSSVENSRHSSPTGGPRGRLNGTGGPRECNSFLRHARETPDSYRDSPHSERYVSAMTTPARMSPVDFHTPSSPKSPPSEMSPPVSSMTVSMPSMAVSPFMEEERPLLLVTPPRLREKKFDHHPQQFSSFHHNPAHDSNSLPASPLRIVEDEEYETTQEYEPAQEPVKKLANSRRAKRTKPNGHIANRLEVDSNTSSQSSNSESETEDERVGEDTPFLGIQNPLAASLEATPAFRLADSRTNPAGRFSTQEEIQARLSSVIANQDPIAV
Assay [7] relates to Neuregulin-1 EGF-like domain. Briefly: small molecules binding NRG1 EGF domain – biochemical, small-molecule microarray, 635 nm fluorescence, primary screen (AID 1081).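 Further: binding of the protein to compounds printed on small-molecule microarray slides.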 The following applies: higher = more signal.
The nature of assay [8]: FRG1 expression reporter modulators in myotubes – cell-based, C2C12 myotubes, firefly/Renilla luciferase, luminescence, FRG1 inhibition for FSHD, primary screen (AID 1084). To be noted: FRG1 promoter luciferase, higher = more signal, called active from +8 up or from −8 down.
Assay [9] is described as follows: small molecules captured by biotinylated probe aFST – biochemical, small-molecule microarray, fluorescence 635/667, stem cell growth factor project, primary screen (AID 1086).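 Further: score merges 667 nm fluorescence with signal-to-noise of each printed compound spot.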 To be noted: higher = more signal.
Assay [10] in a line: binders of probe aHhip on microarray, primary screen, stem cell growth factor project, biochemical, small-molecule microarray, fluorescence 635/667 (AID 1087).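 Further: score merges spot fluorescence at 667nm with spot signal to noise ratio.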 The following applies: higher = more signal.

For `COc1ccccc1CN1C(=O)c2ccccc2[C@](Cc2ccccc2I)(C(=O)O)[C@@H]1c1ccc(CO)cc1`, the composite z-score in [1] is -0.689; in assay [2], 0.387; in [3] it was 0.0043; in [4] it was 1.01; in assay [5] it was 1.51; in [6], 1.36. Further, the composite z-score was 1.27 in assay [7], -0.262 in [9] and 0.305 in [10]. In addition, the z-score in [8] is -1.49 (inactive).

Consider `COC(=O)[C@@]1(Cc2ccc(OC)cc2)[C@H]2c3cc(C(=O)N4CCCC4)n(CCO)c3C[C@H]2CN1C(=O)c1ccccc1`, for which the composite z-score in [1] is 0.0734; in [2], -0.562; in [3], 0.418; in assay [4] it was 1.18; in assay [5], 1.55; in assay [6], 1.77. Further, the values for the composite z-score in assay [7], in [9] and in assay [10] were 0.764, 0.691 and 0.34, respectively. The z-score in assay [8] was 1.45 (inactive).

Take `COC(=O)c1c(CC[C@@H](CO)NC(=O)N2CCC[C@H]2Cn2cc(C3(O)CCCCC3)nn2)oc(C(C)=O)c1C(=O)OC`: the composite z-score in [1] was -0.522; in [2] it was 0.831; in [3], -0.142; in [4] it was 0.439; in [5] it was 0.495; in assay [6] it was 1.11. Further, the values for the composite z-score in assay [7], in [9] and in [10] were 1.19, 0.0512 and -0.201, respectively. In assay [8], the z-score was -0.199 (inactive).

As for `CC(C)(C)OC(=O)COc1cccc(C(=O)CCN2CCOCC2)c1`, the composite z-score in assay [1] was 1.39; in assay [2], 0.262; in [3], -0.0741; in assay [4], -0.459; in assay [5] it was -0.742; in assay [6], 0.359. Besides, the composite z-score in assay [7] is 0.187; in assay [9] it was 0.482; in assay [10], -0.243. Moreover, the z-score in assay [8] is 1.57 (inactive).

With `CCCCC(O)C1C=CC2C(=O)N(C)C(=O)C2N1N(c1ccccc1)c1ccccc1` (stereo not given), the composite z-score in assay [1] was found to be 0.555; in [2], 1.3; in assay [3] it was 0.0748; in assay [4], 0.0636; in [5], 1.14; in assay [6] it was 1.25. The composite z-score in [7] is 0.999; in [9], 0.701; in assay [10] it was 0.0497. Also, the z-score in assay [8] was 0.667 (inactive).

For `CCCNC(=O)[C@@]1(C)c2ccccc2C(=O)N(c2ccc(C)cn2)[C@H]1c1ccc(CO)cc1`, the composite z-score is 0.294 in [1]; 0.0231 in assay [2]; -0.0692 in assay [3]; -0.281 in [4]; 0.0657 in assay [5]; 0.638 in assay [6]. The figures for the composite z-score in assay [7], in assay [9] and in assay [10] were 0.781, -0.215 and -0.219, respectively. In addition, in assay [8], the z-score was 0.683 (inactive).

As to `CC(C)c1ccc(NN2C(C(O)c3ccc(F)cc3)C=CC3C(=O)N(c4ccccc4)C(=O)C32)cc1` (stereo not given), the composite z-score was -0.26 in assay [1]; 0.25 in assay [2]; 0.187 in [3]; 1 in [4]; 1.55 in assay [5]; 1.28 in [6]. The composite z-score in assay [7] was 1.04; in [9] it was 1.25; in [10], -0.118. Also, the z-score in [8] was -0.38 (inactive).

As to `CCCC[C@@H](O)C1=C(COc2ccccc2)C[C@H]2C(=O)N(Cc3ccccc3)C(=O)[C@H]2[C@H]1CO`, the composite z-score was -0.123 in assay [1]; 0.195 in assay [2]; -0.147 in assay [3]; 0.479 in [4]; 0.339 in assay [5]; 1.01 in assay [6]. Further, the composite z-score is 0.426 in [7], -0.0226 in [9] and -0.449 in assay [10]. For the same molecule, in assay [8], the z-score was -0.791 (inactive).

`CCCC[C@@H](O)C1=C(COC)C[C@H]2C(=O)N(Cc3ccccc3)C(=O)[C@H]2[C@H]1CO`: the composite z-score in assay [1] was -1.06; in assay [2] it was 0.0076; in [3], -0.0969; in [4] it was 0.58; in [5], 0.395; in assay [6], 0.179. In addition, the values for the composite z-score in assay [7], in assay [9] and in assay [10] were 0.159, -0.173 and -0.0645, respectively. For the same molecule, the z-score in assay [8] was 0.646 (inactive).

Take `CC(C)[Si]1(C(C)C)OCc2cc(-c3ccc(-c4ccc(Cl)c(Cl)c4)o3)nc(-c3ccccc3)c21`: the composite z-score in [1] was 0.695; in assay [2] it was -0.464; in assay [3], -0.147; in assay [4], -0.818; in [5] it was -1.65; in [6] it was 0.314. The composite z-score in assay [7] is -0.914; in [9] it was -0.774; in assay [10], -0.134. Besides, in assay [8], the z-score was -0.358 (inactive).

On to `COCCOC(=O)N1C(=O)[C@@]2(c3cc(C#CCNC(N)=O)ccc31)[C@H](C(N)=O)[C@H]1C(=O)O[C@H](c3ccccc3)[C@H](c3ccccc3)N1[C@@H]2c1ccccc1OCCO`, for which the composite z-score in [1] was -0.0102; in [2] it was 0.176; in assay [3], -0.0381; in [4], 0.43; in assay [5] it was 1.23; in [6] it was 0.667. Besides, the results for the composite z-score in [7], in assay [9] and in assay [10] were 0.46, 0.931 and 0.107, respectively. The z-score in assay [8] is 1.94 (inactive).

As for `COC(=O)[C@@]1(Cc2ccccc2)[C@H]2c3cc(C(=O)N4CCCC4)n(CCc4ccccn4)c3C[C@H]2CN1C(=O)c1ccccc1`, the composite z-score in assay [1] is 0.223; in assay [2] it was 0.487; in [3], -0.177; in assay [4], 0.283; in [5], 1.33; in assay [6] it was 2.09. Further, the composite z-score stood at 1.35 in [7], 1.18 in [9] and 0.503 in assay [10]. Moreover, the z-score in assay [8] was 2.95 (inactive).

Take `CC(C)[Si](C#CCCCC#N)(O[C@H](c1ccccc1)c1cn(Cc2ccccc2)nn1)C(C)C`: the composite z-score was -0.281 in assay [1]; 0.704 in assay [2]; -0.0728 in [3]; 0.335 in [4]; 0.879 in [5]; 0.048 in assay [6]. Moreover, the composite z-score in assay [7] stood at 1.13; in [9], 0.775; in [10] it was 0.095. Moreover, the z-score in assay [8] was -2.06 (inactive).

As to `C=CCNC(=O)[C@@H]1[C@H]2C(=O)O[C@H](c3ccccc3)[C@H](c3ccccc3)N2[C@H](c2ccccc2OCCO)[C@@]12C(=O)Nc1ccc(C#CCCO)cc12`, the composite z-score in assay [1] was -0.501; in [2] it was 0.143; in [3], 0.0013; in assay [4] it was 0.0379; in assay [5] it was 0.611; in assay [6], 0.99. Also, the composite z-score in assay [7] was found to be 1.19; in assay [9], 0.954; in assay [10] it was 0.154. Further, in [8], the z-score was -0.452 (inactive).

For the molecule `CS(=O)(=O)CCOC(=O)C1=CC(c2ccc(CO)cc2)=CC(C2CC2)N(Cc2sc3ccccc3c2Cl)C=C1C(=O)OCCS(C)(=O)=O` (stereo not given), the composite z-score is -0.0385 in [1]; 0.569 in assay [2]; -0.0746 in assay [3]; 0.165 in assay [4]; 0.87 in assay [5]; 1.77 in assay [6]. Also, the results for the composite z-score in [7], in assay [9] and in assay [10] were 0.962, 0.223 and 0.316, respectively. The z-score in assay [8] is -1.06 (inactive).

Consider `NC(=O)[C@H]1[C@@H]2C(=O)O[C@@H](c3ccccc3)[C@@H](c3ccccc3)N2[C@@H](c2ccc(OCCO)cc2)[C@]12C(=O)Nc1ccc(C#CCCO)cc12`, for which the composite z-score in [1] is 0.127; in [2], 0.685; in assay [3], -0.0524; in [4], 0.715; in assay [5], 0.874; in [6] it was 0.874. Moreover, the composite z-score in [7] is 1.02; in assay [9] it was 0.232; in assay [10], -0.275. In [8], the z-score is 1.7 (inactive).
